Out of some 360,000 compounds screened, about 5,000 (1.4%) were called active. Shown is part of a subset that was picked to be rich in actives. A number with no mark means an inactive call.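 Rule for the calls: active = inhibition of 50% or more, scaled per plate between neutral and stimulator controls; inactive = the rest.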

This passage reports inhibition results from PubChem BioAssay AID602449 (Sanford-Burnham Center for Chemical Genomics, 2012).

A short description of this assay: mitochondrial permeability transition pore inhibitors, primary screen, biochemical, isolated mouse mitochondria, absorbance (AID 602449).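 Note: 0% = DMSO wells given calcium and 100% = 1 mM EGTA wells.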 The following applies: Ca2+ swelling absorbance, 30 min, at 10 µM, hits give high values.
With `O=C(CCn1nnc2ccccc2c1=O)N[C@@H](Cc1c[nH]c2ccccc12)C(=O)O`, the inhibition was 1.4%. Take `CC(=O)Nc1ccc(NS(=O)(=O)c2cc(C)sc2C)cc1`: the inhibition is 0.5%. To `COc1ccc(NS(=O)(=O)c2ccc(NC(=O)c3ccc(N(C)S(C)(=O)=O)cc3)cc2)cc1` belongs 21.3%; to `CCCCCc1c(-c2ccc(OC)c(OC)c2)ncn1CCc1ccccc1OC`, 5.6%. For `COc1ccc(CCNC(=O)c2ccccc2-c2ccccc2C(=O)O)cc1OC` the value was -0.5%; for `Cc1cccc(OCCNC(=O)CSc2ccc(C(F)(F)F)cc2[N+](=O)[O-])c1`, 80.1% (active). To `COc1ccc(C2(C)ON(c3ccccc3C(F)(F)F)C2=O)cc1` (stereo not drawn) belongs -1.7%; to `COC(=O)Cc1ccc(NC(=S)NCc2ccco2)cc1`, -0.8%; to `COc1ccccc1N(C(=O)Cn1nnc2ccccc21)C(C(=O)NCc1ccco1)c1ccc(C)o1` (stereo not drawn), 4%.

As for `CCN1CCN(Cc2c(O)ccc3c(=O)c(-c4ccc(OC)c(OC)c4)c(C(F)(F)F)oc23)CC1`, the inhibition is -2%.

For `CN(c1ccccc1)S(=O)(=O)c1cccc(NC(=O)Cc2ccc(Cl)cc2)c1`, the inhibition was 61.7% (active).

As for `COc1ccc(C)cc1S(=O)(=O)N(CC(=O)Nc1cccc([N+](=O)[O-])c1)c1ccc(C)cc1`, the inhibition was 0.7%.

With `O=C1c2ccccc2[C@@H]2C[C@@H](O)[C@H](Nc3ccccc3Cl)CCN12`, the inhibition is -0.5%. To `Cc1[nH]c2ccccc2c1-c1ccc(Cl)nn1` belongs -1%; to `O=C(OC1CC2CC1[C@H]1CCCCN1C2=O)N1CCOCC1` (stereo partly drawn), -3%. For `CSc1nccc(NC(=O)c2ccc(C(C)(C)C)cc2)n1` the value was 95.6% (active); for `O=C(NCCCc1ccccc1)C1CCC(CNc2c(N3CCCCC3)c(=O)c2=O)CC1` (stereo not drawn), 0.1%. To `CCC(C(=O)NCc1ccc(OC)cc1)n1nc(C)n2c(cc3occc32)c1=O` (stereo not drawn) belongs 0.5%. With `Cc1cc(C(=O)O)c(S(C)(=O)=O)s1`, the inhibition is 0%. For `O=C(c1cc(-c2cccc(O)c2)on1)N1CCc2ccccc2C1` the value was 59.3% (active). As to `Clc1ccc(-c2cc(C3CCNCC3)[nH]n2)c(Cl)c1`, the inhibition is 76.8% (active). To `COCCCNC(=O)C1CCN(c2ccc(N3CCOCC3)nn2)CC1` belongs 0.3%; to `O=C(NNC(=O)c1ccc(-n2cncn2)c([N+](=O)[O-])c1)c1ccccc1`, -2.8%. To `O=C(Nc1ccc(Cl)cc1)Nc1nnc(/C=C/c2ccccc2)s1` belongs 89.9% (active); to `CCCCCCCCCCCCN1C(=O)CSC1c1cccnc1` (stereo not drawn), 62.4% (active); to `Cc1noc(C)c1S(=O)(=O)Nc1cc(C(F)(F)F)ccc1N1CCOCC1`, 4.6%.

For the molecule `CN(Cc1nc2ccccc2c(=O)[nH]1)Cc1cc(=O)oc2ccc3ccccc3c12`, the inhibition is -0.3%.

In the case of `COc1cc(NC(=O)c2[nH]cnc2C(N)=O)cc(C(=O)Nc2cccc(C(F)(F)F)c2)c1`, the inhibition was 0%. In the case of `CCOC(=O)Nc1ccc2c(c1)N(C(=O)CCN1CCN(CCO)CC1)c1ccccc1CC2`, the inhibition was 0.2%.

Consider `Cc1nn(-c2ccccc2)c2c1c(C)c(CCC(=O)NCC1CCCO1)c(=O)n2C` (stereo not drawn), for which the inhibition is 1.8%. As for `CN/C(=C\[N+](=O)[O-])NCCSCc1csc(CN(C)C)n1`, the inhibition was -1.8%. In the case of `COc1ccc(S(=O)(=O)N[C@@H]2C=C[C@@H](CC(=O)N3CCc4ccccc4C3)O[C@@H]2CO)cc1`, the inhibition is 0.4%.

In the case of `CSc1nsc(SCC(=O)Nc2cc(C(=O)O)ccc2C)n1`, the inhibition was -0.5%. Regarding `COc1ccc(CN(Cc2ccco2)S(=O)(=O)c2ccc(S(=O)(=O)N3CCCC3)cc2)cc1`, the inhibition is 11.4%.

As to `COc1cc(C(=O)NCc2cc3cc(Cl)ccc3n2C)cc(OC)c1OC`, the inhibition was 0.7%. To `Cc1cc(OCCCC(=O)NCCN2C(=O)S/C(=C\c3cccnc3)C2=O)ccc1Cl` belongs 84.3% (active); to `CCCc1nn(C)c2c(=O)[nH]c(-c3cc(S(N)(=O)=O)ccc3OCC)nc12`, -0.3%.

As to `CCOC(=O)NC(C(F)(F)F)(C(F)(F)F)P(=O)(c1ccccc1)c1ccccc1`, the inhibition was -3.1%.

As to `COc1ccc(C(=O)CSc2n[nH]c(N)n2)cc1`, the inhibition is -1%.

As for `COc1ccc(OC)c(C(=O)NC2CCCc3c2cnn3-c2cc(C)cc(C)c2)c1` (stereo not drawn), the inhibition was 1.5%.

With `O=C(NCc1ccncc1)C1CCN(C(=O)c2cccc(Cl)c2)CC1`, the inhibition was 0.5%. As to `CCC(=O)N1CCc2cc(S(=O)(=O)CCC(=O)N3CCN(c4ccccc4F)CC3)ccc21`, the inhibition was 0.5%. To `CC1(C(=O)NNC(=S)NCC2CCCO2)CC1(Cl)Cl` (stereo not drawn) belongs -1.4%; to `CCCC[C@@H]1CN=C(N)N1CCc1cc(C(F)(F)F)cc(C(F)(F)F)c1`, 88.5% (active). For `CC(=O)Oc1ccc(OC(C)=O)c2c1C1C=CC2CC1` the value was -0.2%; for `O=C(Cc1ccsc1)N1CCN(S(=O)(=O)c2cc(C(F)(F)F)cc(C(F)(F)F)c2)CC1`, 53.1% (active); for `O=C(/C=C/c1ccc(Cl)cc1)Nc1ccc(S(=O)(=O)Nc2ncccn2)cc1`, -0.3%. Consider `COc1ccc(NS(=O)(=O)c2ccc(Oc3c(C#N)cccc3C#N)cc2)cc1`, for which the inhibition is 91.6% (active). As to `COc1ccc(NC(=O)CCCN2C(=O)C(c3ccccc3)Oc3cccnc32)cc1` (stereo not drawn), the inhibition is 1.6%. In the case of `COc1cc(C(=O)NCc2ccc3c(c2)cc(C)n3C)cc(OC)c1OC`, the inhibition was 1.2%. `CN(C)C(=O)N=NC(=O)N(C)C`: the inhibition is 4.3%. Consider `Cc1ccc2c(=O)cc(C(=O)NCCc3ccc(S(N)(=O)=O)cc3)oc2c1C`, for which the inhibition is -0.4%.

On to `CCOC(=O)c1c(NC(=O)C(C)Sc2c[nH]c3ccccc23)sc2c1CCC2` (stereo not drawn), for which the inhibition was 3.9%.

As to `Cc1ccc(C2(C(F)(F)F)N=C3Sc4cc(C)cc(C)c4N3C(=O)N2)cc1` (stereo not drawn), the inhibition was 5.4%. For `O=C1c2ccccc2C(=O)C1C(=O)C1CC1`, the inhibition is -0.9%. To `COc1ccc(/C=C/c2nnc(NC(=O)C(C)C)s2)cc1` belongs 2.7%; to `COc1ccccc1N1CC(C(=O)Nc2nnc(SCC(=O)NC(C)C)s2)CC1=O` (stereo not drawn), 0.4%. To `Cc1cc(C(=O)NC2CC(C)(C)Cc3c2cnn3-c2ccccc2)n[nH]1` (stereo not drawn) belongs -0.7%; to `CC(=O)Nc1ccc(C(=O)CSc2nc3ccc(C)cc3[nH]2)cc1`, -1.5%; to `Cc1c(Cl)cccc1NC(=O)[C@@]1(CC(=O)O)CC(/C=C/c2ccccc2)=NO1`, -0.3%. Regarding `CCOC(=O)CSc1nc(C)c(Oc2ccc(Cl)cc2Cl)c(=O)[nH]1`, the inhibition is 2.7%. For `COc1ccc(C(=O)C2CCCN(C(=O)c3cc(C)on3)C2)cc1F` (stereo not drawn) the value was -1.4%. For `O=C(Nc1nnc(S(=O)(=O)N2CCCCCC2)s1)c1cccc(Br)c1`, the inhibition was 79.7% (active).

In the case of `CC(=O)Nc1nc2c(s1)C(=O)NCC(C)(C)C2`, the inhibition was 0%. With `CCOC(=O)c1c(NC(=O)CSc2cn(CC)c3ccccc23)sc2c1CCC2`, the inhibition was 59.8% (active). On to `CSCCC(NC(=O)c1ccc(=O)n(C)n1)c1nc2ccccc2[nH]1` (stereo not drawn), for which the inhibition was -0.7%. Regarding `COC(=O)C1CC2=C(CC(C)(C)CC2=O)N(c2ccccc2)C1=O` (stereo not drawn), the inhibition was -0.8%. Regarding `CC(C)c1ccccc1OCC(O)CN(CC(O)COc1cccc2ccccc12)C(C)C` (stereo not drawn), the inhibition is 61.5% (active). On to `O=C(N/N=C\c1cc(Br)c(Br)o1)C1COc2ccccc2O1` (stereo not drawn), for which the inhibition was 3.3%. For `CCNC(=O)c1sccc1-n1cccc1` the value was -0.7%; for `Cn1c(-c2sccc2OCc2cccc(C(F)(F)F)c2)n[nH]c1=S`, 0.2%; for `S=C(Nc1ccccc1)Nc1ccc2ccccc2c1`, 67.5% (active). To `Cc1nnc(SCC(=O)N2CCOCC2)[nH]c1=O` belongs 26.4%.

Take `CCOC(=O)c1nnn2c3ccccc3c(=O)n(C)c12`: the inhibition is 1.2%. As to `COc1ccc(CC(=O)Nc2nc(-c3ccc(F)c(F)c3)cs2)cc1OC`, the inhibition was 108% (active).

On to `CC1=NN(/C(=N\c2nnc(C)s2)Nc2ccccc2)[C@H](c2ccc(C)cc2)S1`, for which the inhibition is 0.1%. For `O=C(NCCc1ccccc1)c1ccc2c(c1)N(Cc1ccccc1)CCS2` the value was 0.6%; for `CC(C)CNC(=S)Nc1ccc(F)cc1`, 2.1%. On to `COc1ccc([N+](=O)[O-])cc1NCC(=O)c1ccc(C)cc1`, for which the inhibition was 0.6%. `CN1CCN(c2ncc3c(n2)CC(c2ccccc2F)CC3=O)CC1` (stereo not drawn): the inhibition was 1.4%.

Regarding `CC1(C(=O)O)CCC(C(=O)Nc2ccc(Cl)c(Cl)c2)C1(C)C` (stereo not drawn), the inhibition was 3.1%. To `S=C(NCc1ccc(Cl)cc1)NC1CCCCC1` belongs 67.6% (active); to `Cn1c(Cc2cccc3ccccc23)nnc1SCC(=O)N1CCN(c2cccc(Cl)c2)CC1`, -0.5%. To `COc1ccc(S(=O)(=O)Nc2cccnc2)c(Cl)c1Cl` belongs 0.5%; to `CCOc1ncccc1C(=O)N(CC)CC(=O)Nc1ccc(NC(C)=O)cc1`, -0.1%.

For the molecule `CCOc1cc(-c2noc(CCCC(=O)NC3CCCCC3)n2)ccc1OC`, the inhibition was 0.3%. Consider `CCc1ccc(NC(=O)N[C@H](C(=O)O)C(C)CC)cc1` (stereo partly drawn), for which the inhibition is -1.3%. To `O=C(CN(c1cccc(Cl)c1)S(=O)(=O)c1ccccc1)NN=C1CCCC1` belongs 0.3%; to `CCOC(=O)C1CCN(C(=O)CSc2cc(=O)n(C)c3ccccc23)CC1`, 0.5%; to `Cc1cccc(NC(=S)N(CCN(C)C)C(C)c2ccco2)c1` (stereo not drawn), -2.1%. On to `Cc1ccc(Nc2c(F)c(F)c(F)c(F)c2C(=O)O)c(C)c1`, for which the inhibition is -0.7%. To `COc1cc(NC(=O)c2ccccc2NS(=O)(=O)c2ccc(Cl)s2)cc(OC)c1` belongs 67% (active); to `CC12CN(NC(=O)c3ccc(Cl)cc3)C3(C#N)CC1CCC23C` (stereo not drawn), 8.6%.

What is called inhibition is the drop in the measured response relative to a control, in per cent.
